Measurements reported in ChEMBL document CHEMBL3988442, “University of Dundee, Small-Polar-MMV Screening Library” (2021).
For some assays here: Entries with a potency or affinity are not part of this list.

What was measured:
Set-up in all cases: scale not given: direction of the effect not stated beside the values
[1] = biological target: Protein translocase subunit SecA (Escherichia coli (strain K12)) (UniProt P10408); assay: Assay to Identify E. coli SecA ATPase Inhibitors; assay type: functional; conditions: 30 µM
[2] = biological target: T1, Ubiquitin-activating enzyme e1, putative (Leishmania donovani (strain BPK282A1)) (UniProt E9BSI1); assay: Leishmania donovani Ubiquitin Activating Enzyme (LdE1); assay type: functional; conditions: 30 µM
T1 sequence (whole entry): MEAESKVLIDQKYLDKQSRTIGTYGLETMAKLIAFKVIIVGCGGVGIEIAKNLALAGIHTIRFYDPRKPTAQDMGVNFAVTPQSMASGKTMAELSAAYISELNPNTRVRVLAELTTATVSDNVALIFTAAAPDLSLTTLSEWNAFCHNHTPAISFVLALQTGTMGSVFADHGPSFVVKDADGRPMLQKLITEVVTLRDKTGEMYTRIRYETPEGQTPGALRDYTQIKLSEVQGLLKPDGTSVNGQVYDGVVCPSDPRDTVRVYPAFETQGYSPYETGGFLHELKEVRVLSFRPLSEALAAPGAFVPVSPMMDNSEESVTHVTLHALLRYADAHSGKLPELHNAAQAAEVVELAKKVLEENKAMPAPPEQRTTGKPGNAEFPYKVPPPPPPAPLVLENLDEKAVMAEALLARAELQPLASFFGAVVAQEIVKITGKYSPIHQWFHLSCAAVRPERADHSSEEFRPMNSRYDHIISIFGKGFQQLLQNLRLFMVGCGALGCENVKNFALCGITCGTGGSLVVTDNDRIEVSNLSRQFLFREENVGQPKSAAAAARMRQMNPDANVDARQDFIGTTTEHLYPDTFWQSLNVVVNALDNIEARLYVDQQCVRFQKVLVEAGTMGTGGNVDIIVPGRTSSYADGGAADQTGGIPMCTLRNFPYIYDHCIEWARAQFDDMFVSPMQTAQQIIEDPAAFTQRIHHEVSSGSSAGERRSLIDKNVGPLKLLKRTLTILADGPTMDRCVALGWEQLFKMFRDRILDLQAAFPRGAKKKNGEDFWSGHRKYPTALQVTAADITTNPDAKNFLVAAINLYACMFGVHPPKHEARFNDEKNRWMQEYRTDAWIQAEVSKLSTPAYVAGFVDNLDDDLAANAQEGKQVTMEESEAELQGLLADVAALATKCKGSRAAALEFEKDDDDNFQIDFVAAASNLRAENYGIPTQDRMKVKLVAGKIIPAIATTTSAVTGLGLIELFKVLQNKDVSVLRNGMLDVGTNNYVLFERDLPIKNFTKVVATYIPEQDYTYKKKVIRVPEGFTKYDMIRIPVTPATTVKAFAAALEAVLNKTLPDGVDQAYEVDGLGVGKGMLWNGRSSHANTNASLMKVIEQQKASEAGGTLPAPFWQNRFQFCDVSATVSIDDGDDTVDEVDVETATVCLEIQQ

[3] = biological target: AMP-activated protein kinase, AMPK (Homo sapiens) (UniProt P54646+O43741+P54619+Q9UGJ0+Q9Y478+Q13131+Q9UGI9); assay: AMP-dependent Kinase enzyme assay. An in vitro enzyme assay that detects ADP turnover that is directly proportional to AMPK activity. This uses naive AMPK that is activated during the assay with MK-8722; assay type: functional; conditions: 30 µM
[4] = biological target: Sialic acid-binding Ig-like lectin 9 (Homo sapiens) (UniProt Q9Y336); assay: Hs-Siglec9 ALPHAscreen SOP 20170721; conditions: 10 µM
Trypanosoma cruzi = assay: Trypanosoma cruzi phosphomannomutase and mannose-1-phosphate guanylyltransferase assay; assay type: functional; conditions: 10 µM
[5] = biological target: T2, Arginase-2, mitochondrial (Homo sapiens) (UniProt P78540); assay: in vitro enzyme assay to detect the production of urea directly proportional to the activity of Arginase II; assay type: functional; conditions: 33.3 µM; also: in the data most compounds retested in dose-response had high values
T2 sequence (whole entry): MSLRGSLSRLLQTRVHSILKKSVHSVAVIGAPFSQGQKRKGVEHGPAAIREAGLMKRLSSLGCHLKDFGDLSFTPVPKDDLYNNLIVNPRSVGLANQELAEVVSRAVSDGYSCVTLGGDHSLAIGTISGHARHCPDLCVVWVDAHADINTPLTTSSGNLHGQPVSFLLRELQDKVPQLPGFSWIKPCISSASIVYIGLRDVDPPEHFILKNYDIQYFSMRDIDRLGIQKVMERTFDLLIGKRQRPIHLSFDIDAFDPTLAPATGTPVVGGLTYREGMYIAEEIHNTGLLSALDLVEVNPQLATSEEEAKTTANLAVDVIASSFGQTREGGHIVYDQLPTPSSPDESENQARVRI

[6] = biological target: T3, Proteasome subunit beta (Trypanosoma cruzi) (UniProt O96673); assay: Trypanosoma cruzi proteasome chymotrypsin-like activity (TcProtChymo) assay.; also: in the data most compounds retested in dose-response had high values; assay type: functional; conditions: 9.37 µM
T3 sequence (whole entry): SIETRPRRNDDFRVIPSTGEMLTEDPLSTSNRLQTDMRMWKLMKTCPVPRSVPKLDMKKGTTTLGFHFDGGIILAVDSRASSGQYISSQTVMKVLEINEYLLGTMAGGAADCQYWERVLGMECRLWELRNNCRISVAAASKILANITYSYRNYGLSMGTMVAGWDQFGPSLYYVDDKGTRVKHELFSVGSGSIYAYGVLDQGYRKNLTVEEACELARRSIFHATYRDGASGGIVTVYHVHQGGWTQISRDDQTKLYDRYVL

Homo sapiens = organism: Homo sapiens; assay: To identify inhibition of the IFN signalling (Jak-Stat) pathway via expression of an eGFP reporter gene under the control of an IFN-stimulated response element (ISRE) containing MxA promoter.; assay type: functional; conditions: 30 µM
[7] = biological target: T4, Tyrosyl-tRNA synthetase, putative (Trypanosoma cruzi (strain CL Brener)) (UniProt Q4DSP6); assay: Trypanosoma cruzi tyrosyl tRNA synthetase (TcYRS) _High Tyrosine SOP; assay type: functional; conditions: 30 µM; also: in the data most compounds retested in dose-response had high values
T4 sequence (whole entry): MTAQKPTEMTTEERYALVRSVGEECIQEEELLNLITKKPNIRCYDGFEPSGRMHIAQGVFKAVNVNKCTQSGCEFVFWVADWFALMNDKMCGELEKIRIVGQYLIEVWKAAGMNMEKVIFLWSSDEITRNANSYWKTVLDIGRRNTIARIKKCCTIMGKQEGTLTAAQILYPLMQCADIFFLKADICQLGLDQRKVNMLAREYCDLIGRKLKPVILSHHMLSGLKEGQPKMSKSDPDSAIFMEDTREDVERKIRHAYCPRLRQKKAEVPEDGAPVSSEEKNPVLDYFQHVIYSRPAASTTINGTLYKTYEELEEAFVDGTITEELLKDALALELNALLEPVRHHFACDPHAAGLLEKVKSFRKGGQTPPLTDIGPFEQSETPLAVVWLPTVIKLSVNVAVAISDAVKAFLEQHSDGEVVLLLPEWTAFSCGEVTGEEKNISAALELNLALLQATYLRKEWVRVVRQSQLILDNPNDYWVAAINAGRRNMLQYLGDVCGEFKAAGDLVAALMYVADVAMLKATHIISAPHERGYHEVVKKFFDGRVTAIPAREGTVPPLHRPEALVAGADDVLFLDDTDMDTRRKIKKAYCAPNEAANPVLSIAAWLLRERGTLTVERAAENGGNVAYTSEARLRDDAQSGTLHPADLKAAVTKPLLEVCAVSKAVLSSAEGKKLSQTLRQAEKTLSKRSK

[8] = biological target: T4, Tyrosyl-tRNA synthetase, putative (Trypanosoma cruzi (strain CL Brener)); assay: Trypanosoma cruzi tyrosyl tRNA synthetase (TcYRS) SOP; assay type: functional; conditions: 30 µM
[9] = biological target: Chromo domain-containing protein 1 (Saccharomyces cerevisiae (strain ATCC 204508 / S288c) (Baker's yeast)) (UniProt P32657); assay: ScCHD-1 Enzyme Inhibition Assay; assay type: functional; conditions: 30 µM; also: in the data most compounds retested in dose-response had high values
Chromo domain-containing protein 1 (Saccharomyces cerevisiae (strain ATCC 204508 / S288c) (Baker's yeast)), sequence (P32657 whole entry, the tested form may be a part): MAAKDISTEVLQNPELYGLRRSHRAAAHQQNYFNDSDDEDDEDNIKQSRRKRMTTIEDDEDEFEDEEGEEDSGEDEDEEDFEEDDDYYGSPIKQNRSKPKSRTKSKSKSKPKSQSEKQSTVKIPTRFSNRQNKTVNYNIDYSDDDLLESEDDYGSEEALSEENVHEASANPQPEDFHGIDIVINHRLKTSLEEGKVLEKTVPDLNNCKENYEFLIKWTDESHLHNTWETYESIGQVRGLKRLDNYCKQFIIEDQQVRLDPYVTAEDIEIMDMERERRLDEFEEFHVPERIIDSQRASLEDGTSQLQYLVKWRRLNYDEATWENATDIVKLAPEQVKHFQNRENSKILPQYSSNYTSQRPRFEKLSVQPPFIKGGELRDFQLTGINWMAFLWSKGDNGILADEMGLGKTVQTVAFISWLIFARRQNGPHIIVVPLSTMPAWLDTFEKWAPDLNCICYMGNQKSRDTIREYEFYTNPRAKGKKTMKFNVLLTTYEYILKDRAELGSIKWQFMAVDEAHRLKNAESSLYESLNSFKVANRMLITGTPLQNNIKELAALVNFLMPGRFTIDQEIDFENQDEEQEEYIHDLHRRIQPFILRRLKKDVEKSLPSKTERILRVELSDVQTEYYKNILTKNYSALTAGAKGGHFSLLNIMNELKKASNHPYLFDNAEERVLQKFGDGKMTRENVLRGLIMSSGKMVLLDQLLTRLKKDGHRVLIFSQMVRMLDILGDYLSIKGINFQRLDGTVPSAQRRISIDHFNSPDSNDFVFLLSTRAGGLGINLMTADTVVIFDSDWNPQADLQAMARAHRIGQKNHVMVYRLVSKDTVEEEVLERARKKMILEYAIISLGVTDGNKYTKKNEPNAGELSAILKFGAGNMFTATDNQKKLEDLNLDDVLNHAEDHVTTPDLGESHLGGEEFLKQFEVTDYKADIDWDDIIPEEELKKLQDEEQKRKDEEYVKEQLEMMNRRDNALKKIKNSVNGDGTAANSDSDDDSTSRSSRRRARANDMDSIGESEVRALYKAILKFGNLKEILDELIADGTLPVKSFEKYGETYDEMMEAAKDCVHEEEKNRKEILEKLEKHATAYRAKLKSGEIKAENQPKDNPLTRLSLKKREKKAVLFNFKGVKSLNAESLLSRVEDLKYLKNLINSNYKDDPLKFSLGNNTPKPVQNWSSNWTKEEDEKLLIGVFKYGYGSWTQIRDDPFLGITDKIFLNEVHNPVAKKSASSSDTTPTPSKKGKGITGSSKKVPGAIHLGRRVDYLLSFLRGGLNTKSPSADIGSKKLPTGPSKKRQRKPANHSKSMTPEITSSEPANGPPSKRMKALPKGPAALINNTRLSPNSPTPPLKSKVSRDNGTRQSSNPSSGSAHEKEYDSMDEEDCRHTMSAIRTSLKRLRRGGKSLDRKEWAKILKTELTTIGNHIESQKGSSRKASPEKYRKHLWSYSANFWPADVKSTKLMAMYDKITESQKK

Protein translocase subunit SecA (Escherichia coli (strain K12)), sequence (P10408 whole entry): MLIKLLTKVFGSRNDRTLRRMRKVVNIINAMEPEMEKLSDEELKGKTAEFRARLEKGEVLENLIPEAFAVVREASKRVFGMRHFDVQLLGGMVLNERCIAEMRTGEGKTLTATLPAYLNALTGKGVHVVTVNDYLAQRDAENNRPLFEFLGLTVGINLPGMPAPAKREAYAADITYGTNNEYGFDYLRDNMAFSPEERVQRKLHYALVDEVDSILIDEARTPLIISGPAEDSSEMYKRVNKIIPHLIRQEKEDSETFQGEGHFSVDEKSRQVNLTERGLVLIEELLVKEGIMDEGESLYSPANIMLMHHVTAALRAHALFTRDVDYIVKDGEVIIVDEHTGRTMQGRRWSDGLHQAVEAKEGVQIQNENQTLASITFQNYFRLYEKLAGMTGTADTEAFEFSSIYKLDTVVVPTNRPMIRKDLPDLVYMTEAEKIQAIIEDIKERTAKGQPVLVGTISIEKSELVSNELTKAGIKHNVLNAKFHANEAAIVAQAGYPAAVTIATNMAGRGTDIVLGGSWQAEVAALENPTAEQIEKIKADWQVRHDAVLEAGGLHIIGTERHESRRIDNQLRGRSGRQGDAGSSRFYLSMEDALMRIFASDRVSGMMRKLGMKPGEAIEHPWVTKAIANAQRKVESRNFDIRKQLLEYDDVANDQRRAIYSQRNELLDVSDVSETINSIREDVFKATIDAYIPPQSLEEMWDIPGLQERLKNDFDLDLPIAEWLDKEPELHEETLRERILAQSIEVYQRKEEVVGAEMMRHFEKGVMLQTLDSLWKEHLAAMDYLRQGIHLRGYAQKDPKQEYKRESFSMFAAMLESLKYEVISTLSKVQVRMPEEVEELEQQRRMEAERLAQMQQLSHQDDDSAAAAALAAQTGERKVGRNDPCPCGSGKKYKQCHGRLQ
Sialic acid-binding Ig-like lectin 9 (Homo sapiens), sequence (Q9Y336 whole entry): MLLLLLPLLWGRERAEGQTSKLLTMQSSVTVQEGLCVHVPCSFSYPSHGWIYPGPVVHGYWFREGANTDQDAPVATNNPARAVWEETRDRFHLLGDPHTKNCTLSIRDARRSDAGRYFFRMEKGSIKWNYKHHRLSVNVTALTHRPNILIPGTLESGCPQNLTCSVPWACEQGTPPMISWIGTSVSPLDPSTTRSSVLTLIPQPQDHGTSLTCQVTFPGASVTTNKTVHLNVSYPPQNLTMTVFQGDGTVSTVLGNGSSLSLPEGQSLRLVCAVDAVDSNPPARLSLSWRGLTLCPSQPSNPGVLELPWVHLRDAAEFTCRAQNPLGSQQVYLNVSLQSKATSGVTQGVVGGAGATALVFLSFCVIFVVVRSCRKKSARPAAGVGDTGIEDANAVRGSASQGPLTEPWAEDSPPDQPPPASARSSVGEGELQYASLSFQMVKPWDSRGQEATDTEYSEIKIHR

SMILES | Percent Effect [1] [%] | Percent Effect [2] [%] | Percent Effect [3] [%] | Percent Effect [4] [%] | Percent Effect (Trypanosoma cruzi) [%] | Percent Effect [5] [%] | Percent Effect [6] [%] | Percent Effect (Homo sapiens) [%] | Percent Effect [7] [%] | Percent Effect [8] [%] | Percent Effect [9] [%]
CC(CNC(=O)c1ccc(F)cc1Cl)N1CCCC1 (stereo unspecified) | -1.76 | 9.72 | 4.21 | -4.19 | -2.82 | 6.18 | 20.4 | -9.11 | 3.16 | 5.13 | -0.608
CCc1noc(C(C)N2CCN(Cc3nc(C)c(C)o3)CC2)n1 (stereo unspecified) | -2.85 | 0 | 6.83 | 1.87 | -6.39 | -0.766 | 0.668 | 20.8 | -5.39 | -7.32 | 2.3
O=C(NCCN1CCOCC1)c1n[nH]c(=O)c2ccccc12 | -3.44 | 28.6 | -3.48 | 5.43 | 6.37 | -3.56 | 14.2 | 12.3 | 4.85 | 21.9 | -9.16
O=C(CCNCC(F)(F)F)N1CCC(Nc2cccnn2)CC1 | 2.07 | 28.9 | 4.48 | -13.6 | 5.13 | 4.68 | 8.88 | 12.2 | 4.43 | 23.5 | -14.7
Cc1noc(C)c1-c1cccc(CC2CCN(C(=O)CCC(=O)O)C2)n1 (stereo unspecified) | -2.58 | 6.76 | 5.24 | 4.95 | 3.16 | 0.696 | 3.28 | -7.92 | 1.07 | 3.9 | -9.71
Cn1ccc(C(=O)NC2CCN(c3ncccn3)CC2)cc1=O | -2.08 | 13.5 | -7.39 | 7.92 | -0.0943 | 0.401 | 9.73 | 5.6 | 1.48 | 11.1 | -9.93
CCOc1ccc(C#N)cc1NCC(=O)Nc1cc(F)ccc1F | -4.77 | -12.7 | -7.04 | -0.166 | 4.63 | -29.7 | 3.19 | -7.08 | 7.39 | 24.1 | 18.3
CC(C)Cc1noc(CN2CCN(C(=O)c3cccc(F)c3)CC2)n1 | -4.75 | -2.74 | 1.5 | 5.59 | 1.39 | 0 | 1.97 | 0.357 | 4.17 | 1.24 | 6.05
Cc1cc(C)cc(OCCC(=O)N2CCOCC2c2ncon2)c1 (stereo unspecified) | -7.26 | 2.7 | -4.41 | 6.93 | -5.11 | -1.29 | -1.62 | 4.3 | 2.97 | 11 | 0.318
COc1cc(C)ccc1OCCC(=O)N1CCCC1Cn1cccn1 (stereo unspecified) | -6.85 | 15.8 | -7.6 | 14.4 | 3.64 | -1.44 | 0.254 | 1.25 | 5.42 | 13.6 | -6.6
Cc1ccccc1S(=O)(=O)NC(=O)CSc1ccc2c(c1)OCCO2 | -0.381 | 1.39 | -0.933 | -9.91 | -3.21 | 0 | 10 | 1.45 | -11.6 | -7.69 | 0.792
O=C(NCCc1cccc(F)c1)NCC(O)c1cccc(F)c1 (stereo unspecified) | -2.56 | 5.41 | 4.6 | 6.95 | 1.04 | 1.6 | 7.93 | 10.8 | 8.37 | 23.5 | -3.01
CCOc1ncccc1NC(=O)c1sccc1C | -2.31 | -1.39 | 2.84 | -14.7 | -4.57 | 2.21 | 23.2 | -6.94 | 4.21 | 7.69 | 4
Cc1occc1C(=O)N1CCOCC2(CCN(Cc3nccs3)C2)C1 (stereo unspecified) | -0.601 | 2.6 | 0.286 | 7.22 | -0.688 | 5.52 | 9.82 | -13.2 | -3.23 | -6.17 | 2.92
CN(C)c1nc2c(c(=O)[nH]1)CCN(C(=O)c1cccc3nccnc13)C2 | 1.03 | 18.2 | -1.68 | 4.82 | 1.87 | -33.1 | 19.1 | 29.3 | 8.6 | 16.1 | -3.03
Cc1nc(C)n(CC2CCCCN2Cc2nnc(C3CC3)o2)n1 (stereo unspecified) | 0.312 | 2.6 | 3.13 | 1.14 | 3.37 | 0.712 | 1.69 | 1.94 | 0.971 | 7.32 | -9.02
